# An excerpt weighted towards active compounds, which were near 4.1% of everything screened.
# pCIP destab: p/CIP-EGFP fusion destabilizers, primary screen, fluorescence, F442A cells; Q05BA5; 16 h; decrease of EGFP signal, % at 10 µM; hit rate 0.01% among 290,000; AID 1984, 2009;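 active means EGFP signal decrease of at least 30% at 10 µM or well 3 SD below plate mean, unless failing retest; inactive means the rest, including hits failing retest or dose response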
# beta cell repl: inducers of MIN6 beta-cell proliferation, primary screen, ATP luminescence, uHTS; MIN6 cells proliferation, ATPlite luminescence, 48 h; cells starved in 0.2% serum; 100% = growth in 10% serum; hit rate 0.29% among 330,000; proliferation, % at 10 µM;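 active means compounds whose signal lies at least 3.5 SD above the mean of all wells on their plate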;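 further: 0% = DMSO-treated cells in low-serum medium and 100% = 10% serum control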
# FAS TE block: FAS thioesterase domain inhibitors, primary screen, biochemical, fluorescence intensity, uHTS. Fatty acid synthase (Homo sapiens), P49327. recombinant FAS-TE, OMFH fluorogenic substrate, fluorescence endpoint. inhibition, % at 15 µM. hit rate 0.67% among 360,000. AID 602261, 2012;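 active means compounds whose normalised, plate-corrected inhibition of enzyme fluorescence in the single-dose primary screen is 50% or more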;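 further: 0% = DMSO with enzyme and 100% = substrate without enzyme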
# MPTP block: mitochondrial permeability transition pore inhibitors, primary screen, biochemical, isolated mouse mitochondria, absorbance. hit rate 1.4% among 360,000. Ca2+ swelling absorbance, 30 min. inhibition, % at 10 µM. AID 602449, 2012;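 active means inhibition of 50% or more, scaled per plate between neutral and stimulator controls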;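 further: 0% = DMSO wells given calcium and 100% = 1 mM EGTA wells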
# NR3A LBD binder: binders of NR3A ligand-binding domain, primary screen, biophysical, differential scanning fluorimetry, uHTS. Glutamate receptor ionotropic, NMDA 3A (GRIN3A) ligand-binding domain. NR3A LBD differential scanning fluorimetry, Tm shift; 0% = protein alone, 100% = glycine-bound protein. Tm shift relative to glycine control, % at 25 µM. hit rate 2.5% among 340,000. AID 1259313, 2017;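 active means melting temperature shift of at least 10% of the positive control shift, at one fixed dose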
# Rh123 counter: fluorescence retest of MPTP screen hits in isolated mitochondria, single concentration; shares compounds with MPTP block; membrane potential, Rhodamine 123 fluorescence; inhibition, % at 10 µM; hit rate 78% among 5,000; in the data active means inhibition above about 22%;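 further: 0% = DMSO vehicle and 100% = positive control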
# MPTP swell DR: mitochondrial permeability transition pore inhibitors, dose response, biochemical, absorbance, uHTS hits; shares compounds with MPTP block; isolated mitochondria swelling; IC50, µM; hit rate 58% among 780; AID 651561, 2012; in the data active means IC50 below about 20 µM
# MPTP counter DR: fluorescent counter-screen in isolated mitochondria, dose response, counter-screen for MPTP inhibitor project, biochemical, fluorescence, uHTS hits. IC50, µM. hit rate 49% among 780. AID 651564, 2012. isolated mitochondria counterscreen, fluorescence read-out. shares compounds with MPTP block; in the data active means IC50 below about 80 µM
# * = called active by the depositor; i = inactive; nt = not tested or not shown.
SMILES,pCIP destab,beta cell repl,FAS TE block,MPTP block,NR3A LBD binder,Rh123 counter,others
Cc1nc(Nc2cccc(O)c2)c2oc3ccccc3c2n1,-1,3,-2,0,3,nt,
COCCNC(=O)C1CCCN(C(=O)c2ccc3sccc3c2)CC1 (stereo not given),nt,nt,-2,0,nt,nt,
Cc1nc2ccc(S(=O)(=O)Nc3cccc(-c4nc5cccnc5s4)c3C)cc2s1,-6,-7,7,98*,-7,88*,
Cc1ccc(C)c(Cn2nc3c4ccccc4n(Cc4ccccc4)cc-3c2=O)c1,-4,-4,-4,1,2,nt,
O=C(Nc1ccc(F)cc1)c1cccnc1NCCc1ccccc1,-4,-3,29,-16,5,nt,
O=C(c1ccccc1)c1ccc(Cn2cc(-c3ccccc3)nn2)cc1,-15,-8,16,85*,-11,99*,
O=C1NC(=S)SC1=Cc1ccccc1Cl,nt,nt,6,90*,-5,91*,
Cc1ccc(NC(=O)CC(O)(C(F)(F)F)C(F)(F)F)cc1,1,-5,-3,64*,-1,82*,
O=C1c2ccccc2C2=Nc3ccccc3SC(c3cccc(F)c3)C12 (stereo not given),1,0,34,81*,2,66*,
O=C(N/N=C1/C(=O)c2cccc3cccc1c23)c1ccc(Cl)cc1,-5,-4,12,57*,0,16,
CN(CCOc1ccc(Cl)cc1)C(=O)c1cccc(S(=O)(=O)N2CCN(c3ccc(F)cc3)CC2)c1,nt,nt,33,58*,-2,90*,
O=C(CSc1nc2ccccc2s1)NNC(=S)Nc1ccc(Cl)cc1,11,-1,6,93*,32*,86*,
CCCCn1c(SCC(=O)c2ccccc2)nc2ccsc2c1=O,-1,0,34,64*,1,10,MPTP swell DR=i;MPTP counter DR=>80
COC(=O)c1sc(NC(C)=O)c(C(=O)OC)c1C,-3,2,0,14,-1,nt,
COc1cc(NC(=O)COc2ccc(Cl)cc2)ccc1NC(=O)C(C)C,-7,-1,-2,2,0,nt,
COc1cc(C(=O)N(C)CC2CCN(CCc3cccc(C(F)(F)F)c3)CC2)ccc1C,-1,-1,-3,81*,-3,1,MPTP swell DR=7.6*;MPTP counter DR=25*
CCCCN(C)c1c(C)nc2ccc(C(=O)NCCOc3ccc(OC)cc3)cn12,nt,nt,6,96*,nt,78*,
CC(C)c1ccc(N(C(=O)c2cc3ccccc3oc2=O)C2C=CS(=O)(=O)C2)cc1 (stereo not given),-8,-3,-14,0,-1,nt,
CC(Oc1ccccc1)C(=O)Nc1nnc(S(=O)(=O)Nc2ccccc2)s1 (stereo not given),-9,-1,-6,5,-11,nt,
COC(=O)c1ccc(NC(=S)NC2CCCCC2C)cc1 (stereo not given),0,-4,8,98*,-5,94*,
O=C(Nc1cccc(S(=O)(=O)N2CCCCC2)c1)c1ccccc1NS(=O)(=O)c1ccc(F)cc1,2,-6,7,96*,18*,81*,
CC1(C)OC2CC3C4CCC5=CC(=O)C=CC5(C)C4(F)C(O)CC3(C)C2(C(=O)CO)O1 (stereo not given),nt,nt,-2,-1,nt,nt,
S=C(NCc1cccnc1)Nc1ccc(Cl)c(Cl)c1,-10,-1,12,71*,-5,93*,
O=C(OCCc1ccccn1)c1cccc([N+](=O)[O-])c1,nt,nt,9,-2,0,nt,
Nc1ccc(N2CCCCC2)c(S(=O)(=O)Nc2ccccc2Cl)c1,-8,-4,20,4,-5,nt,
SMILES,pCIP destab,beta cell repl,FAS TE block,MPTP block,NR3A LBD binder,Rh123 counter,others
O=C(CN1C(=O)NC2(CCCC2)C1=O)OCCOc1cccc(Br)c1,nt,-4,0,-3,1,nt,
CC1(C)CC(NC(=O)C2CCC(=O)N(C3CC3)C2)CC(C)(C)C1 (stereo not given),-5,-1,2,1,-2,nt,
CC(NC(=S)NCc1ccc(F)cc1)C12CC3CC(CC(C3)C1)C2 (stereo not given),-9,-5,20,80*,4,90*,
Cc1ccc2oc3ccccc3c(=O)c2c1,nt,nt,6,0,-1,nt,
CCCCOc1ccc(CSCCNC(=S)Nc2ccccc2)cc1,-9,-3,17,97*,-13,95*,
CSc1ccccc1NC(=O)Nc1ccc(Cl)cc1,2,-5,19,92*,3,75*,
O=C(N/N=C/c1cc([N+](=O)[O-])ccc1N1CCCCCC1)c1ccccn1,6,4,47,4,-1,nt,
COc1ccc(OCc2n(CC(=O)OC3CC(C)CCC3C(C)C)c3ccccc3[n+]2C)cc1 (stereo not given),-34,-6,4,34,-5,nt,
Cc1cc(N2CCN(c3ccccc3)CC2)nc(NCc2ccccc2)n1,-9,-4,-23,65*,2,21*,
CCC(C)Sc1cc(C(F)(F)F)c(C(=O)Nc2ccc(Cl)cc2)cn1 (stereo not given),-17,-4,13,75*,-10,87*,
COc1cc(/C=C/c2nc(N)nc(-c3ccccc3O)n2)cc(OC)c1OC,-14,1,22,0,0,nt,
CCCCCCc1cc2cc(C(=O)Nc3cccc(OC)c3)c(=O)oc2cc1O,0,0,-15,56*,-3,21*,
Cc1cc(NC(=O)c2cc(S(=O)(=O)N3CCCCC3)ccc2C)n(-c2ccccn2)n1,-12,-2,28,1,-22,nt,
N#CCCn1c(SCC(=O)NCc2ccco2)nc2ccccc21,1,3,-4,74*,0,-2,MPTP swell DR=i;MPTP counter DR=>80
COc1ccc(-c2c(-c3ccc(O)cc3O)n[nH]c2C(F)(F)F)cc1,0,-6,9,4,5,nt,
O=C(Nc1c(F)cc(F)cc1Br)c1cc(-c2ccc(O)cc2)on1,-21,-3,3,92*,-8,23*,
CCC(C)CN1C(=O)CSCC1(C)C(=O)Nc1ccc2c(c1)OCCO2 (stereo not given),nt,nt,nt,0,nt,nt,

# Screens from PubChem BioAssay.
